From PubChem BioAssay (Tox21)
Inconclusive results are not listed. The source made the active and inactive calls. Unless noted, the call rests on the fitted dose curve; in most records, active means well fitted curve in the direction sought with a large enough effect in the repeat runs; inconclusive means weak or mixed curves; inactive means no such curve, though single readings can be large; an effect the other way counts as inactive or inconclusive. Where a SMILES comes first, the peptide text is derived from it. [ ]: non-standard residue; d: D form. pGlu = O=C1CC[C@@H](C(=O)O)N1

What was measured:
[1] = A CellTox Green Cytotoxicity Assay to monitor cytotoxicity in HepG2 cells - 0 hour (AID 1224882); further: nearly all actives have a fitted effect of over 35% in size
How it was run: (§1)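 Measurements at 0, 8, 16, 24, 32 and 40 h of treatment captured CellTox Green fluorescence in HepG2 cells that had been co-plated with reagent and preincubated 5 h at 37 C/5% CO2.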

[2] = A CellTox Green Cytotoxicity Assay to monitor cytotoxicity in HepG2 cells - 32 hour (AID 1224883); further: nearly all actives have a fitted effect of over 50% in size
How it was run: as §1

[3] = A CellTox Green Cytotoxicity Assay to monitor cytotoxicity in HEK293 cells - 8 hour (AID 1224884); further: nearly all actives have a fitted effect of over 35% in size
How it was run: (§2)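 Tox21 screen in HEK293: membrane-impermeant cyanine dye fluoresces on binding dead-cell DNA; compound pinned 5 h post-seeding, plates held at 37 C, signal read repeatedly through 40 h.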

[4] = qHTS RealTime-Glo MT Cell Viability Assay in HepG2 cells - 16 hour (AID 1224885); further: nearly all actives have a fitted effect of over 50% in size
How it was run: (§3)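 HepG2 suspension premixed with RealTime-Glo reagents is plated at 600 cells per well and left 5 h at 37 C/5% CO2. Compounds in DMSO then go in, and bioluminescence reflecting viable cell number is recorded over 40 h.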

[5] = qHTS RealTime-Glo MT Cell Viability Assay in HEK293 cells - 24 hour (AID 1224886); further: top concentration of the series differs between compounds; nearly all actives have a fitted effect of over 50% in size
How it was run: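 Reads taken at 0, 8, 16, 24, 32 and 40 h from the same wells. HEK293 cells (600/well) carried RealTime-Glo reagents from seeding, with compound added after a 5 h settle at 37 C.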

[6] = qHTS RealTime-Glo MT Cell Viability Assay in HEK293 cells - 8 hour (AID 1224887); further: top concentration of the series differs between compounds; nearly all actives have a fitted effect of over 50% in size
How it was run: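 HEK293 + NanoLuc + prosubstrate, 600 cells/well; 5 h, 37 C/5% CO2; compound 23 nL in DMSO by pintool; 37 C; luminescence read at 0, 8, 16, 24, 32 and 40 h time points.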

[7] = A CellTox Green Cytotoxicity Assay to monitor cytotoxicity in HEK293 cells - 16 hour (AID 1224888); further: nearly all actives have a fitted effect of over 35% in size
How it was run: as §2

[8] = qHTS RealTime-Glo MT Cell Viability Assay in HepG2 cells - 0 hour (AID 1224889); further: nearly all actives have a fitted effect of over 50% in size
How it was run: as §3

[9] = A CellTox Green Cytotoxicity Assay to monitor cytotoxicity in HepG2 cells - 8 hour (AID 1224890); further: nearly all actives have a fitted effect of over 45% in size
How it was run: as §1

[10] = qHTS assay to identify small molecule antagonists of the estrogen receptor alpha (ER-alpha) signaling pathway using the BG1 cell line in the presence of 0.1 nM 17-beta-estradiol - cell viability counter screen (AID 1259241); further: nearly all actives have a fitted effect of over 40% in size
How it was run: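 Viability in VM7Luc4E2 cells after 22 hr compound exposure under 0.1 nM 17beta-estradiol stimulation, by CellTiter-Fluor.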

[11] = qHTS assay to identify small molecule antagonists of the androgen receptor (AR) signaling pathway using the MDA cell line in the presence of 0.5 nM R1881 - cell viability counter screen (AID 1259242); further: nearly all actives have a fitted effect of over 45% in size
How it was run: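 Concentration-response screen of compounds for toxicity in MDA-kb2 reporter cells: 16 hr at 37C with 0.5 nM R1881, endpoint live-cell protease fluorescence measured in the reporter wells.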

[12] = molecular target: Androgen receptor (Homo sapiens) (UniProt P10275); assay: qHTS assay to identify small molecule antagonists of the androgen receptor (AR) signaling pathway using the MDA cell line in the presence of 0.5 nM R1881 (AID 1259243); further: nearly all actives have a fitted effect of over 50% in size
How it was run: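 With R1881 held at 0.5 nM (final), compound effects on MMTV-luciferase expression in MDA-kb2 cells were scored by luminescence after a 16 hr, 37C incubation.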

[13] = qHTS assay to identify small molecule HDAC inhibitors (AID 1259364);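 further: wild-type HCT-116 cells with endogenous class I/II HDAC activity; top concentration of the series differs between compounds; nearly all actives have a fitted effect of over 45% in size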
How it was run: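 Screening used wild-type human colon HCT-116 cells incubated overnight, dosed with compounds for 2 hours, and assayed with a homogeneous luminogenic HDAC I/II reagent for 30 minutes at room temperature.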

[14] = qHTS assay to identify small molecule HDAC inhibitors - cell viability counter screen (AID 1259365)
How it was run: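 Cytotoxicity was gauged in wild-type HCT-116 cells after a brief 2hr treatment with DMSO-dissolved compounds at 37C and 5% CO2, using CellTiter-Glo luminescence developed for 30min at room temperature.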

[15] = qHTS assay to identify small molecule agonists of the sonic hedgehog signaling (Shh) pathway - cell viability counter screen (AID 1259366); further: nearly all actives have a fitted effect of over 50% in size
How it was run: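 Stable Gli1-Luc NIH/3T3 clone, 2,000 cells/well. Compound exposure 24hr at 37C. Read-out: CellTiter-Fluor fluorescence.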

[16] = qHTS assay to identify small molecule antagonists of the sonic hedgehog signaling (Shh) pathway - cell viability counter screen (AID 1259367); further: nearly all actives have a fitted effect of over 55% in size
How it was run: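 Fluorescence read-out (CellTiter-Fluor, 1 hr at 37C) taken after 23 hr compound treatment of 3T3 Gli1-Luc cells stimulated with conditioned medium. Cells were seeded at 2,000 per well and pre-incubated 4 hr.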

[17] = qHTS assay to identify small molecule agonists of the sonic hedgehog signaling (Shh) pathway (AID 1259368; calls by dose curve;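 further: NIH/3T3-derived 3T3Gli1-Luc cells carrying a stable Gli1-driven firefly luciferase reporter; series mostly up to about 92 µM; nearly all actives have a fitted effect of over 15% in size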)
How it was run: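 Hedgehog pathway agonism scored by increased firefly luciferase luminescence in 3T3Gli1-Luc cells treated 24 hr at 37 C; detection used a 30 min room-temperature reagent incubation.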

[18] = qHTS assay to identify small molecule antagonists of the sonic hedgehog signaling (Shh) pathway (AID 1259369; calls by dose curve; further: nearly all actives have a fitted effect of over 45% in size)
How it was run: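 NIH/3T3 stable Gli1-Luc clone, 2,000 cells/well, 4hr settle; cpd + conditioned medium 24hr; Luc reagent 30min RT; luminescence.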

[19] = molecular target: Estrogen receptor (Homo sapiens) (UniProt P03372); assay: qHTS assay to identify small molecule antagonists of the estrogen receptor alpha (ER-alpha) signaling pathway using the BG1 cell line in the presence of 0.1 nM 17-beta-estradiol (AID 1259244); further: nearly all actives have a fitted effect of over 50% in size
How it was run: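 Compounds were tested against 0.1 nM (final) 17beta-estradiol in VM7Luc4E2 cells, which express full-length ER-alpha and an ERE-luciferase reporter; luminescence was recorded following 22 h exposure.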

[20] = qHTS assay to identify small molecule phospholipidosis (PLD) inducers (AID 1259344; active means well fitted curve in the direction sought with a large enough effect; an effect the other way counts as inactive or inconclusive)
How it was run: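 Read-out is LipidTOX Red fluorescence (ex 595/em 615) imaged in HepG2 cells after 24 h compound exposure at 37 C, with Hoechst nuclear counterstain (ex 352/em 461) allowing per-cell normalisation.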

Measured: Potency

Chain of Androgen receptor (Homo sapiens) (P10275 whole entry, looked up): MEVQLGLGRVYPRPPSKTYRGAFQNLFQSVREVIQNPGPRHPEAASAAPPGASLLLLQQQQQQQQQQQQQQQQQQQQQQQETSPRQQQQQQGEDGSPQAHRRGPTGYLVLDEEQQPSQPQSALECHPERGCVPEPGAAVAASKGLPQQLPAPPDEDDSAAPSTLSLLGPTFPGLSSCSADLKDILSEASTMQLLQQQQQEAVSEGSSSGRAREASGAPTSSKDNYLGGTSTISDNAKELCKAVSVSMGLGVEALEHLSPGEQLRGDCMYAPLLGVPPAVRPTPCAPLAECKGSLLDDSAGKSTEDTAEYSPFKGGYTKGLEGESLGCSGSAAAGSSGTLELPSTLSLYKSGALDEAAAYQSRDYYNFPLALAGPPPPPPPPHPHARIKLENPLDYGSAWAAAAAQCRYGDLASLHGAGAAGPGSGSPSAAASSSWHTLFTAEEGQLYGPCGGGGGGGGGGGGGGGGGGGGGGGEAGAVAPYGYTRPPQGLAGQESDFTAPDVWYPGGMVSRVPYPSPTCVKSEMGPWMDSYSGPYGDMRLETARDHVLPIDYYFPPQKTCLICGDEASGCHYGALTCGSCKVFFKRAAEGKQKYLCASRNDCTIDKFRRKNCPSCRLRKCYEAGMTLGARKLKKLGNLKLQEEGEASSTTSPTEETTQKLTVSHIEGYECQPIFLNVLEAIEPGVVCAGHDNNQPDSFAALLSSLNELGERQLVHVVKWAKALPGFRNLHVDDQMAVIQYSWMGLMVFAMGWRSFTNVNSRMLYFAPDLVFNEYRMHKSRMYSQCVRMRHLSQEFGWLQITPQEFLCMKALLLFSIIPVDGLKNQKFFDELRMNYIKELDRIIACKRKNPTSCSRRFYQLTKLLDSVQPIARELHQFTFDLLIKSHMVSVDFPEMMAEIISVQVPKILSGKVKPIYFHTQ
Chain of Estrogen receptor (Homo sapiens) (P03372 whole entry, looked up): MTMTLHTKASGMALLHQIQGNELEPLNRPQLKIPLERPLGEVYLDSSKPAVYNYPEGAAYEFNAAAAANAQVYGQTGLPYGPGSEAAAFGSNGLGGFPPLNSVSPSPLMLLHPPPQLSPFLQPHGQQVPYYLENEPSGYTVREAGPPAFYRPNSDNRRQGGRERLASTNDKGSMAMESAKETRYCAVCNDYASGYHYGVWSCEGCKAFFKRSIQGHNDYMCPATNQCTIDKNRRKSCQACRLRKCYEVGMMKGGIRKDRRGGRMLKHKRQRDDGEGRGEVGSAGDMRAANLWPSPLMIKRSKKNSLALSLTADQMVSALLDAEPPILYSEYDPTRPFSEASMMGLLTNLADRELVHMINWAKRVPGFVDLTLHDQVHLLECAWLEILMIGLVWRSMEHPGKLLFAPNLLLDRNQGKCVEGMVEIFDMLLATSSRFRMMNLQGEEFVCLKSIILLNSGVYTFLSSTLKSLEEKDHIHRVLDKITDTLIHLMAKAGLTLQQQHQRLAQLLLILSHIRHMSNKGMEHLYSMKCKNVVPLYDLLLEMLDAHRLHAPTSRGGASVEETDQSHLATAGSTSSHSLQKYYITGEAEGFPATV

O=S(=O)(O)c1cccc(S(=O)(=O)O)c1
inactive: [1] | [2] | [3] | [4] | [5] | [6] | [7] | [8] | [9] | [10] | [11] | [12] | [13] | [14] | [15] | [16] | [17] | [18]

COc1cc(C(=O)OC(COCCC(C)C)CN2CCOCC2)cc(OC)c1OC (configuration not stated)
inactive: [1] | [2] | [3] | [4] | [5] | [6] | [7] | [8] | [9] | [10] | [11] | [19] | [20] | [13] | [14] | [15] | [16] | [17] | [18]

CC(=O)N1C[C@H](O)C[C@H]1C(=O)O
inactive: [1] | [2] | [3] | [4] | [5] | [6] | [7] | [8] | [9] | [10] | [11] | [12] | [19] | [20] | [13] | [14] | [15] | [16] | [17] | [18]

CC1CCC(CO)CC1 (configuration not stated)
inactive: [1] | [2] | [3] | [4] | [5] | [6] | [7] | [8] | [9] | [10] | [11] | [12] | [13] | [14] | [16] | [17] | [18]

Cc1onc(-c2c(Cl)cccc2Cl)c1C(=O)Cl
inactive: [1] | [2] | [3] | [4] | [5] | [6] | [7] | [8] | [9] | [10] | [11] | [12] | [19] | [13] | [14] | [16] | [17] | [18]

CC[C@H]1OC(=O)[C@H](C)[C@@H](O[C@H]2C[C@@](C)(OC)[C@@H](O)[C@H](C)O2)[C@H](C)[C@@H](O[C@@H]2O[C@H](C)C[C@H](N(C)C)[C@H]2O)[C@](C)(OC)C[C@@H](C)C(=O)[C@H](C)[C@@H](O)[C@]1(C)O
inactive: [1] | [2] | [3] | [4] | [5] | [6] | [7] | [8] | [9] | [10] | [11] | [19] | [20] | [13] | [14] | [16] | [17]

CN(C)C(=O)Oc1ccc[n+](C)c1
inactive: [1] | [2] | [3] | [4] | [5] | [6] | [7] | [8] | [9] | [10] | [11] | [19] | [20] | [13] | [14] | [15] | [16] | [17] | [18]

CC(C)(C)C(=O)Oc1ccc(S(=O)(=O)Nc2ccccc2C(=O)NCC(=O)O)cc1
inactive: [1] | [2] | [3] | [4] | [5] | [6] | [7] | [8] | [9] | [10] | [11] | [19] | [20] | [13] | [14] | [16] | [17] | [18]

CCNC(=O)[C@@H]1CCCN1C(=O)[C@H](CCCN=C(N)N)NC(=O)[C@H](CC(C)C)NC(=O)CNC(=O)[C@H](Cc1ccc(O)cc1)NC(=O)[C@H](CO)NC(=O)[C@H](Cc1c[nH]c2ccccc12)NC(=O)[C@H](Cc1cnc[nH]1)NC(=O)[C@@H]1CCC(=O)N1 ([pGlu]HWSYGLRP-NHEt)
inactive: [1] | [2] | [3] | [4] | [5] | [6] | [7] | [8] | [9] | [10] | [11] | [19] | [13] | [14] | [15] | [16] | [17] | [18]

CC[N+](CC)(CC)CCOc1cccc(OCC[N+](CC)(CC)CC)c1OCC[N+](CC)(CC)CC
inactive: [1] | [2] | [3] | [4] | [5] | [6] | [7] | [8] | [9] | [10] | [11] | [12] | [20] | [14] | [15] | [16] | [17] | [18]

CCCCCCCCCCCCCCCCCCO
inactive: [1] | [2] | [3] | [4] | [5] | [6] | [7] | [8] | [9] | [10] | [11] | [19] | [20] | [13] | [14] | [15] | [16] | [17] | [18]

CCOC(=O)COC(=O)c1ccccc1C(=O)OCC
inactive: [1] | [2] | [3] | [4] | [5] | [6] | [7] | [8] | [9] | [10] | [11] | [19] | [13] | [14] | [15] | [16] | [17] | [18]

CC(C)c1ccc2ncccc2c1
inactive: [1] | [2] | [3] | [4] | [5] | [6] | [7] | [8] | [9] | [10] | [11] | [19] | [13] | [14] | [15] | [16] | [17] | [18]
